The panel holds about 83,000 compounds, 20% with a hit somewhere; the sample as a whole holds those more often.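 Testing used 96-well plates and a 48-hour single-concentration exposure. Example: -40 means 40% of the starting cells died.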 Values without a mark were called inactive. Activity calls are given as the source filed them. Rule for the calls: active = growth percent below 10; inactive = the rest.
Columns and labels:
Assay in all cases: NCI-60 one-dose screen, 48 h (100 = growth as untreated, 0 = no growth, -100 = all killed)
Conditions in all cases: 10 µM unless noted
NCI-H23 lung = system: NCI-H23 lung
NCI-H226 lung = system: NCI-H226 lung
NCI-H322M lung = system: NCI-H322M lung
HOP-62 NSCLC = system: HOP-62 NSCLC
NCI-H460 lung = system: NCI-H460 lung
HOP-92 NSCLC = system: HOP-92 NSCLC
NCI-H522 lung = system: NCI-H522 lung
A549/ATCC NSCLC = system: A549/ATCC NSCLC
786-0 renal = system: 786-0 renal
COLO 205 colon = system: COLO 205 colon
DU-145 prostate = system: DU-145 prostate
K-562 leukemia = system: K-562 leukemia
MALME-3M melanoma = system: MALME-3M melanoma
MDA-MB-231 breast = system: MDA-MB-231 breast
RXF 393 renal = system: RXF 393 renal
SF-268 CNS = system: SF-268 CNS
SF-295 CNS = system: SF-295 CNS
SF-539 CNS = system: SF-539 CNS
UACC-257 melanoma = system: UACC-257 melanoma
M14 melanoma = system: M14 melanoma

SMILES | growth (NCI-H23 lung) | growth (NCI-H226 lung) | growth (NCI-H322M lung) | growth (HOP-62 NSCLC) | growth (NCI-H460 lung) | growth (HOP-92 NSCLC) | growth (NCI-H522 lung) | growth (A549/ATCC NSCLC) | growth (786-0 renal) | growth (COLO 205 colon) | growth (DU-145 prostate) | growth (K-562 leukemia) | growth (MALME-3M melanoma) | growth (MDA-MB-231 breast) | growth (RXF 393 renal) | growth (SF-268 CNS) | growth (SF-295 CNS) | growth (SF-539 CNS) | growth (UACC-257 melanoma) | growth (M14 melanoma)
CC1=CC(=NN=c2cc(C)n([O-])c(C)c2)C=C(C)[N+]1=O | 95.5% | 64.2% | 114% | 79.6% | 102% | 93.2% | 67.6% | 87.4% | 79.3% | 29.8% | 107% | 85% | 106% | 97.7% | 87.8% | 106% | 112% | 105% | 77.4% | 
CN(CCCCCl)P(=O)(OCc1ccc([N+](=O)[O-])o1)C(F)(F)c1ccc(CC(=O)NC[C@@H](O)/C=C\[C@@H](O)[C@H](CO)Cc2ccccc2)cc1 (some centres undefined) | 92.8% | 95.6% | 96.6% | 96.6% | 102% | 135% | -2.39% (active) | 85.3% | 107% | 103% | 105% | 50.2% | 92.1% | 89.3% | 100% | 98.5% | 98.3% | 102% | 92.2% | 95.3%
OC(COc1cccc2ccccc12)CN1CCN(c2ccccc2Cl)CC1 (centres undefined) | 80.3% | 106% | 95.5% | 88% | 91.1% | 74.5% | 98.8% | 96.6% | 91.4% | 104% | 109% | 99.3% | 108% | 83.7% | 158% | 98.6% | 86.4% | 93.2% | -1.88% (active) | 
COc1cccc(C2=NN3C(C2)c2cc(Br)cc(OC)c2OC32CCN(Cc3ccccc3)CC2)c1 (centres undefined) | 95.7% | 85.3% | 103% | 105% | 101% | 111% | 96.2% | 102% | 104% | 107% | 105% | 105% | 99.7% | 109% | 115% | 94.5% | 101% | 105% | 104% | 107%
Cc1nn(-c2cc(=O)[nH]c3ccccc23)c(N)c1C#N | 106% | 91.4% | 97% | 100% | 104% | 106% | 95.6% | 107% | 105% | 123% | 107% | 105% | 108% | 103% | 112% | 97.7% | 100% | 95% | 110% | 106%
COc1ccc(/C=C(\C#N)C(=O)Nc2cccc(Nc3nc(SC)nc(-c4cccc([N+](=O)[O-])c4)c3C#N)c2)cc1OC | 88.5% | 91.8% | 100% | 91.3% | 100% | 111% | 97.2% | 103% | 106% | 112% | 107% | 77.9% | 97% | 68.9% | 110% | 103% | 97.2% | 93.4% | 103% | 
O=C(N(c1ccccc1)c1ccccc1)n1ccc2nc(Cl)nc(Cl)c21 | 60.8% | 53.9% | 67.9% | 45.5% | 36.1% | 52.3% | 24.9% | 56.2% | 80.1% | 77.7% | 33.8% | 42.8% | 58.6% | 71.4% | 32.7% | 66.3% | 74.1% | 68% | 70.2% | 
CCC([N+](=O)[O-])S(=O)(=O)c1ccc(C)cc1 (centres undefined) | 93.2% | 102% | 112% | 84.7% | 104% | 87.9% | 89.3% | 96.7% | 89.4% | 115% | 160% | 115% | 143% | 103% | 97.1% | 126% | 111% | 94.5% | 102% | 
O=C1/C(=C/c2ccc3c(c2)OCO3)SC(=S)N1CCc1ccc(O)cc1 | 94.1% | 102% | 97.3% | 102% | 102% | 72% | 48.2% | 93.5% | 75.2% | 116% | 52.3% | 95.8% | 89.5% | 91.2% | 111% | 95.2% | 99.5% | 91.8% | 99.7% | 
COc1ccc(C(=O)COc2ccc(/C=C3\COc4ccc(OC)cc4C3=O)cc2)cc1 | 77.6% | 85.9% | 96.1% | 110% | 104% | 77.7% | 70.1% | 77.9% | 90.5% | 122% | 107% | 33.7% | 90.2% | 106% | 21.7% | 112% | 144% | 105% | 29.2% | 95%
COc1cccc(/C=C2\SC(=Nc3ccc(NC(C)=O)cc3)NC2=O)c1OC | 92.2% | 103% | 94.3% | 92.3% | 99.7% | 55.3% | 89.2% | 96% | 67.9% | 111% | 85.1% | 101% | 107% | 102% | 83.1% | 99% | 81.3% | 94.4% | 100% | 
N=C(N)c1ccc(-c2ccc(-c3ccc4ccccc4c3)s2)s1 | 5.5% (active) | 92.8% | 26.5% | 86.8% | -70.4% (active) | 28.8% | 15.3% | -36.3% (active) | -39.1% (active) | -40.8% (active) | -85.4% (active) | -47.2% (active) | 85.9% | -36.8% (active) | -55.1% (active) | -6.87% (active) | 22.3% | 73.8% | 77% | 
Cc1cc(NS(=O)(=O)c2ccc(-c3cnc(C4CC4)o3)cc2)ccc1Cl | 24.3% | 58.4% | 44.7% | 34.1% | 7.65% (active) | 60.7% | -11.7% (active) | 15.3% | 33.7% | -13.7% (active) | 14.3% | 10.2% | 46.3% | 33.9% | -10.7% (active) | 49.4% | 1.8% (active) | -28.6% (active) | 45% | 
Oc1ccccc1-c1nnc(CNc2ccc(Cl)cc2)o1 | 34.8% | 30.1% | 32% | 25.7% | 7.25% (active) | 52.5% | 25.9% | 20.9% | 36.7% | 14.8% | 35.5% | 13.1% | 44% | 46.9% | 37% | 27.4% | 40.6% | 26.7% | 12.4% | 10.8%
Cc1ccc(NS(=O)(=O)c2ccc(-c3cnc(C4CC4)o3)cc2)cc1C | 21.2% | 47.6% | 42.7% | 33.7% | 12.3% | 29.6% | -7.94% (active) | 27.1% | 43.4% | -10.1% (active) | 14.4% | 9.36% (active) | 42.6% | 40.1% | -3.66% (active) | 52% | 10.3% | -13.6% (active) | 49.8% | 
COc1ccc(CCNc2nc3c(c(=O)n(Cc4ccc(Br)cc4)c(=O)n3C)n2C)cc1OC | 84.1% | 86.6% | 93.8% | 113% | 96.9% | 92.8% | 84.2% | 90% | 102% | 103% | 107% | 69.8% | 87.2% | 81.9% | 120% | 92.6% | 89.1% | 88.5% | 92.4% | 

— PubChem BioAssay (NCI)
